# According to ChEMBL document CHEMBL1157539, “Thousands of chemical starting points for antimalarial lead identification” (Nature, 2010):
# System: HepG2
# Assay: GSK_TCMDC: Percent inhibition of human HepG2 cell line. Test compounds present at 10uM.
# Format: functional
row,SMILES,Inhibition
1,Cc1ccccc1N1CCN(c2ccc(C(=O)NC(C)C)cn2)CC1.O=C(O)C(F)(F)F,13%
2,COc1ccc(-c2ccc(NC(=O)c3ccc(Cl)cc3)cc2)cc1CN(C)CCN(C)C.O=C(O)C(F)(F)F,37%
3,CN1CCN(c2cccc(-c3nnc(-c4ccc(OCC(=O)NCc5cccc(C(F)(F)F)c5)c([N+](=O)[O-])c4)o3)c2)CC1,25%
4,O=C(c1cncc(-c2ccccc2)c1)N(Cc1cncn1Cc1ccccc1F)CC1CC1,0%
5,Cc1cc(NC(=O)NCCN2CCC(NS(=O)(=O)c3cccc(Br)c3)C2)c2ccccc2n1.O=C(O)C(F)(F)F (centres undefined),0%
6,COc1cc(CNCCCCCCNCc2cc(OC)c3ccccc3c2OC)c(OC)c2ccccc12.CS(=O)(=O)O,99%
7,CCc1cn(C)c2c(N3CCCC3=O)cc(C(=O)N[C@@H](Cc3ccccc3)[C@H](O)CNC3CCCCC3)cc12,8%
8,Cc1cccc2nc(-c3cccc(-c4cccc(NC(=O)Cc5c[nH]cn5)c4)c3)[nH]c12,32%
9,Nc1nc(N)c2c(ccn2Cc2cc3c(cc2Cl)OCO3)n1,67%
10,Br.NCC(=O)NC12CC3CC(CC(C3)C1)C2,15%
11,O=C(Nc1ccc(-c2nc3ccccc3[nH]2)cc1)c1ccc(Cl)s1,16%
12,COc1cc(Nc2nccc(N3CCC(NC(=O)Nc4cccc(C(C)=O)c4)C3)n2)cc(OC)c1OC (centres undefined),8%
13,CC(=O)N1CCN(c2ccc(NC(=O)c3oc(-c4ccccc4)nc3C(F)(F)F)cn2)CC1,0%
14,O=C(Nc1ccc(Cl)cc1)c1cc(Cl)ccc1NC(=O)C1CCc2ccccc2O1 (centres undefined),1%
15,CCCCNCc1ccc(-c2nc(CN(Cc3ccc(Cl)c(Cl)c3)C(=O)CN(C)C)cs2)cc1.O=C(O)C(F)(F)F,36%
16,Cc1ccoc1C(=O)Nc1cccc(-c2cccc(-c3nc4cccc(C)c4[nH]3)c2)c1,17%
17,OC(c1ccc2ccccc2c1)C1CN(CCc2ccccc2)CCC1(O)c1ccccc1 (centres undefined),1%
18,Cc1c(CCNC(=O)CCCN2CC(C)CC(C)C2)c2ccccc2n1C.Cl (centres undefined),8%
19,O=C(/C=C/c1ccc(Cl)c(Cl)c1)NCCCCCCN1CCN(C(=O)Nc2ccc(F)c(Cl)c2)CC1,40%
20,Cc1nnsc1C(=O)Nc1ccc(-c2ccc(-c3nc4cccc(C)c4[nH]3)s2)cc1,63%

row,SMILES,Inhibition
1,CCOC(=O)N[C@@H]1CN[C@@H](C#Cc2cc3c(Nc4ccc(OCc5cccc(F)c5)c(Cl)c4)ncnc3s2)C1,8%
2,FC(F)(F)c1ccc2[nH]c(-c3cccc(-c4cccc(CNCCc5ccncc5)c4)c3)nc2c1.O=C(O)C(F)(F)F,31%
3,CCC(C)NC(=O)Nc1ccc(-c2cccc(-c3nc4cccc(C)c4[nH]3)c2)cc1 (centres undefined),55%
4,COc1ccc(CNCc2ccc(F)cc2)cc1-c1cccc(S(=O)(=O)NCCN2CCCC2)c1.O=C(O)C(F)(F)F,43%
5,Fc1ccc(C=NNc2nc3ccccc3[nH]2)cc1,0%
6,CCCOc1ccc(N2C(N)=NC(N)=NC2(C)C)cc1.Cl,1%
7,CCCc1ccc(NC(=O)c2cccc(CN3CCCN(Cc4cccc(C#N)c4)CC3)c2)cc1.O=C(O)C(F)(F)F,20%
8,CN1CCN(Cc2cccc(-c3ccc4c(Nc5ccc(Oc6cccnc6)cc5)ccnc4c3)c2)CC1,15%
9,COc1cc(C(=O)NC2CCN(Cc3ccccc3)CC2)ccc1-c1cc2cc(Cl)c(Cl)cc2[nH]1.O=C(O)C(F)(F)F,33%
10,Nc1ncc(-c2ccc3ncccc3c2)c(N)n1.O=C(O)C(F)(F)F,55%
11,FC(F)(F)c1ccc2[nH]c(-c3ccc(-c4cccc(CNCCc5cccnc5)c4)s3)nc2c1.O=C(O)C(F)(F)F,26%
12,O=C(Nc1ccc(C(=O)OCC(c2ccccc2)c2ccccc2)cc1)N[C@@H](Cc1ccc(O)cc1)C(=O)NC1CCN(Cc2ccc(O)cc2)C1.O=C(O)C(F)(F)F (some centres undefined),0%
13,N#Cc1ccc(-c2ccc(C(=O)NCCCCN3CCC(c4cn(CCCO)c5ccccc45)CC3)cc2)cc1,31%
14,CCCCCCCCCN1CC[C@@H](CCCc2ccnc3ccc(O)cc23)[C@@H](CC)C1.O=C(O)C(=O)O,58%
15,Fc1ccc2[nH]cc(CCNCc3ccc(-c4cccc(-c5nc6ccccc6[nH]5)c4)cc3)c2c1.O=C(O)C(F)(F)F,69%
16,CCCCCCNC(=O)C1Cc2c([nH]c3ccc(Br)cc23)C2(CCN(CCc3ccccc3)CC2)N1 (centres undefined),36%
17,O=C(Nc1ccc(CN2CCCCC2)cc1)c1ccc(COc2ccc([N+](=O)[O-])cc2)o1,12%
18,O=C(Nc1nc(-c2ccccn2)cc2ccccc12)c1cccc(Cl)c1,59%
19,CCC(C)c1ccc(NC(=O)Nc2ccc(Cn3ncc(N4CCCNCC4)c(Cl)c3=O)cc2)cc1.O=C(O)C(F)(F)F (centres undefined),0%
